The source of these data is PubChem BioAssay AID2111 (National Center for Advancing Translational Sciences (NCATS), 2009).

Where “and” joins values, the source holds several entries; their conditions need not be identical. Equal values may be shown once. Calls of active or inactive are those of the source. The call rests on the fitted dose curve; in most records, active means well fitted curve in either direction with a large enough effect; inconclusive means small, poorly fitted or top-dose-only effect; inactive means no such curve, though single readings can be large or run the other way.

The test has as its target Lysosomal alpha-glucosidase (Homo sapiens) (UniProt P10253). Nature of the test: Confirmation of Inhibitors and Activators of Human alpha-Glucosidase From Spleen Homogenate Using an Alternate Red Fluorescent Susbtrate. As to conditions: resorufin-glucoside fluorescence; series mostly up to 62.8 µM; activity change, negative = inhibition: at the top concentration. The text has this:
NIH Chemical Genomics Center [NCGC] NIH Molecular Libraries Probe Production centers Network [MLPCN] MLPCN Grant: 1R03MH084841-01 Assay Submitter (PI): Wei Zheng NCGC Assay Overview: Alpha-glucosidase is responsible for hydrolysis of terminal, non-reducing 1,4-linked alpha-D-glucose residues with release of alpha-D-glucose. It is a lysosomal hydrolase that is required for the degradation of a small percentage (1-3%) of cellular glycogen in human. Deficiency of this enzyme results in glycogen-storage disease type II (GSDII), also referred to as Pompe disease, an autosomal recessive disorder. Structurally normal glycogen is accumulated in lysosomes and cytoplasm in affected patients, primarily in muscle tissues. Excessive glycogen storage within lysosomes may interrupt normal functioning of other organelles and leads to cellular injury. In turn, this leads to enlargement and dysfunction of the entire organ involved (eg, cardiomyopathy and muscle weakness). It has reported that the improper folding and trafficking of alpha-glucosidase resultinged from the genetic mutations may account for a significant number of Pomrope patients. […] We optimized this alpha-glucosidase assay in 1536-well plate format for identifying the novel small molecule inhibitors with the structures other than the sugar analogs in order to develop the new pharmacological chaperones. In particular, this assay is directed towards discovering compounds active in a more natural setting, tissue homogenate, that may have been missed by screens of the purified enzyme under more stringent conditions. This assay attempted to confirm hits from the primary screening using an alternate fluor than the primary screen used.
NCGC Assay Protocol Summary: This is a fluorogenic enzyme assay with Resorufin-alpha-D-glucopyranoside as the substrate and human spleen homogenate containing alpha-glucosidase as the enzyme preparation. Upon hydrolysis of this fluorogenic substrate, the resulting product, resorufin (which excites at 573 nm and emits at 610 nm) can be detected by a fluorescence plate reader. Data were normalized to the controls for basal activity (without enzyme) and 100% activity (with enzyme). The AC50 values were determined from concentration-response data modeled with the standard Hill equation. Assay buffer: 50 mM citric acid (titrated with potassium phosphate to pH 5.0), 0.01% Tween-20 (pH 5.0 is an optimal condition for this enzyme assay) 1536-well assay protocol for the alpha-glucosidase from human spleen homogenate: (1) Add 2 ul/well spleen homogenate (1 ug) (2) Add 23 nL compounds in DMSO solution. The final titration was 0.5 nM to 58 uM. (3) Add 2 ul of substrate (1 mM final) (4) Incubate at 37 C for 40 min (5) Add 2 ul stop solution (1M NaOH and 1M Glycine mixture, pH 10) (6) Detect the assay plate in a ViewLux plate reader (PerkinElmer) with […]. Keywords: Alpha-glucosidase, Pompe Disease, pharmacological chaperone, chaperone therapy, high throughput screening, alpha-glucosidase inhibitor, MLSMR, MLSCN, NIH Roadmap, qHTS and NCGC
Consider `CC(=O)c1ccc(N2CCN(S(=O)(=O)c3ccc4[nH]c(=O)oc4c3)CC2)cc1`, for which the “activity change, negative = inhibition” value is -4.53% (inactive).
Same read-out and setting: then `CC(=O)c1ccc(N2CCN(S(=O)(=O)c3ccc4c(c3)CCC(=O)N4)CC2)cc1`, with 9.43% (inactive); and `COc1cccc(CCn2c(N)cc(=O)[nH]c2=S)c1OC`, with 8.02% (inactive).
Same read-out and setting: then `COc1ccc(CCn2c(=S)[nH]c(=O)c3c(C)cc(C)nc32)cc1OC`, with 5.96% (inactive); and `CCCN1CNc2c(c(=O)[nH]c(=S)n2CCC(C)(C)C)C1`, with 2.22% (inactive).
As for `CCCN1CNc2c(c(=O)[nH]c(=S)n2CCc2ccc(OCC)c(OCC)c2)C1`, the Potency was 7.94 µM (active).
Still for that read-out and setting: then `CCCN1CNc2c(c(=O)[nH]c(=S)n2CCc2c(Cl)cccc2Cl)C1`, with 5.01 µM (active); and `CCCN1CNc2c(c(=O)[nH]c(=S)n2CCc2ccc(OC)cc2OC)C1`, with 8.91 µM (active).
In the case of `O=S(=O)(c1ccc(Cl)cc1)N1CCN(c2nc(Nc3cc(Cl)ccc3O)nc3ccccc23)CC1`, the “activity change, negative = inhibition” value was 7.06% [at 32.4 µM] (inactive).
Regarding `CC(=O)c1ccc(N2CCN(S(=O)(=O)c3ccc4c(c3)n(C)c(=O)n4C)CC2)cc1`, the “activity change, negative = inhibition” value is 0.436% (inactive).
Turning to `O=Cc1ccc(N2CCN(S(=O)(=O)c3ccc4c(c3)CC(=O)N4)CC2)cc1`, the Potency is 5.17 µM [inhibitor] (active).
As to `CC(=O)c1ccc(N2CCN(S(=O)(=O)c3ccc4c(c3)OCC(=O)N4)CC2)cc1`, the “activity change, negative = inhibition” value is 3.49% (inactive).
`CC(=O)c1ccc(N2CCN(S(=O)(=O)c3ccc4c(c3)CC(=O)N4)CC2)cc1`: the Potency is 1.03 µM [inhibitor] (active) and 943 nM [inhibitor] (active) and 2.06 µM [inhibitor] (active).
On the same count and under the same terms, then `CCCN1CNc2c(c(=O)[nH]c(=S)n2CCc2c(OC)cccc2OC)C1`, with 35.5 µM (active); and `CCCN1CNc2c(c(=O)[nH]c(=S)n2CCc2cccc(C)c2)C1`, with 15.8 µM (active).
On the same count and under the same terms, next, `COc1ccc(CCn2c3c(c(=O)[nH]c2=S)CN(Cc2ccccc2)CN3)cc1OC`: 7.94 µM (active); `CCCN1CNc2c(c(=O)[nH]c(=S)n2Cc2ccc(OC)c(OC)c2)C1`: 5.01 µM (active).
Same read-out and setting: then `COc1ccc(N2CCN(S(=O)(=O)c3ccc4c(c3)CC(=O)N4)CC2)cc1`, with 6.68 µM [inhibitor] (active).
Consider `Cc1ccc(S(=O)(=O)N2CCN(C(=O)N(c3ccccc3)c3ccccc3)CC2)cc1`, for which the “activity change, negative = inhibition” value was -39.1% [at 130 µM] (inactive).
Take `CCCN1CNc2c(c(=O)[nH]c(=S)n2CCc2cccc(Cl)c2Cl)C1`: the Potency was 0.891 µM (active).
With `CC(=O)c1ccc(N2CCN(S(=O)(=O)c3ccc4c(c3)CCCC(=O)N4)CC2)cc1`, the “activity change, negative = inhibition” value was -0.443% (inactive).
For `CCCN1CNc2c(c(=O)[nH]c(=S)n2CCc2ccc3c(c2)OCCO3)C1`, the Potency is 8.91 µM (active).
For the compound `O=C1Cc2cc(S(=O)(=O)N3CCNCC3)ccc2N1`, the “activity change, negative = inhibition” value was -0.948% (inactive).
For the compound `COc1ccc(CCn2c(=S)[nH]c(=O)c3[nH]cnc32)cc1OC`, the “activity change, negative = inhibition” value was 7.23% (inactive).
Turning to `CCCCN1C[C@H](O)[C@@H](O)[C@H](O)[C@H]1CO`, the “activity change, negative = inhibition” value is -94.3% (inactive).
For `CCCN1CNc2c(c(=O)[nH]c(=S)n2CCc2ccc(Cl)c(Cl)c2)C1`, the Potency was 8.91 µM (active).
Regarding `OCCNc1nc(-c2cccs2)nc2ccccc12`, the “activity change, negative = inhibition” value was 7.11% (inactive).
With `O=S(=O)(c1ccc(Cl)cc1)N1CCN(c2nc(-c3cccs3)nc3ccccc23)CC1`, the “activity change, negative = inhibition” value was 4.37% (inactive).
In the case of `O=C1Cc2cc(S(=O)(=O)N3CCN(c4ccc([N+](=O)[O-])cc4)CC3)ccc2N1`, the Potency is 5.8 µM [inhibitor] (active).
On the same count and under the same terms, then `CCCN1CNc2c(c(=O)[nH]c(=S)n2CCc2ccccc2Cl)C1`, with 11.2 µM (active).
Consider `O=C1Cc2cc(S(=O)(=O)N3CCN(c4ccc(C(F)(F)F)cc4)CC3)ccc2N1`, for which the “activity change, negative = inhibition” value was -24.1% [at 130 µM] (inactive).
In the case of `COc1ccc(CCn2c3c(c(=O)[nH]c2=S)CN(C)CN3)cc1OC`, the Potency was 31.6 µM (active).
On the same count and under the same terms, next, `CCCN1CNc2c(c(=O)[nH]c(=S)n2CCc2cc(Cl)ccc2Cl)C1`: 10 µM (active); `CCCN1CNc2c(c(=O)[nH]c(=O)n2CCc2ccc(OC)c(OC)c2)C1`: 15.8 µM (active); `CCCN1CNc2c(c(=O)[nH]c(=S)n2CCc2ccccc2OC)C1`: 14.1 µM (active).
The same measure, in the same setting: then `CCCN1CNc2c(c(=O)[nH]c(=S)n2CCc2cccs2)C1`, with 31.6 µM (active); and `CCCN1CNc2c(c(=O)[nH]c(=S)n2CCc2cc(C)cc(C)c2)C1`, with 4.47 µM (active); and `CCCN1CNc2c(c(=O)[nH]c(=S)n2CCc2ccc(C)c(C)c2)C1`, with 7.94 µM (active).
Still for that read-out and setting: then `N#Cc1ccc(N2CCN(S(=O)(=O)c3ccc4c(c3)CC(=O)N4)CC2)cc1`, with 1.63 µM [inhibitor] (active); and `O=C1Cc2cc(S(=O)(=O)N3CCN(c4ccc(CO)cc4)CC3)ccc2N1`, with 13 µM [inhibitor] (active).
